From paper PMC7862700, “An all-to-all approach to the identification of sequence-specific readers for epigenetic DNA modifications on cytosine”

Columns and labels:
Assay in all cases: DAPPL (digital affinity profiling via proximity ligation, sequencing); 10 mM Tris-HCl pH 7.5, 50 mM NaCl, 1 mM DTT, 4% glycerol, room temperature, 30 min; GST-TFs on glutathione beads, 16-mer random dsDNA library, 0.1% formaldehyde crosslink after washing; high values mean tight binding
FEV = biological target: T1, FEV (Homo sapiens, UniProt Q99581 1-238); details: protein: recombinant; tags: N-terminal GST; dsDNA, one strand shown
T1 sequence: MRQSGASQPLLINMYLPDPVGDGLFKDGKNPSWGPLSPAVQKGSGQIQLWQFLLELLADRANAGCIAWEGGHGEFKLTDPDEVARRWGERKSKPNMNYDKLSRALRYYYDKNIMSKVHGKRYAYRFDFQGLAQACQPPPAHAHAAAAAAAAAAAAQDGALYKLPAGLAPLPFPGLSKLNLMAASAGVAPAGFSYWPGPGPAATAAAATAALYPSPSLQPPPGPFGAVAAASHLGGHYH
Outline: (§1)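 Sequencing on an Illumina NextSeq500 followed washing, crosslinking with 0.1% formaldehyde, proximity ligation (BsaI/T4 ligase, 1 h, 37 °C) and PCR amplification of pools that had been incubated for 30 min at room temperature with 200 nmole of a random double-stranded 16-mer DNA library in Tris/NaCl/DTT/glycerol buffer. Each pool held DNA-barcoded human transcription factors, expressed in yeast as GST fusions and captured on glutathione beads, plus a tag-only sample. Binding signal is a hexamer's read frequency for a factor divided by its frequency in the tag-only sample.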

ETV5 = ETV5 (Homo sapiens, UniProt P41161 1-510); details: protein: recombinant; tags: N-terminal GST; dsDNA, one strand shown
Outline: as §1

HSF1 = HSF1 (Homo sapiens, UniProt Q00613 1-529); details: protein: recombinant; tags: N-terminal GST; chain copies: 3; dsDNA, one strand shown
Outline: as §1

SPIC = biological target: T2, SPIC (Homo sapiens, UniProt Q8N5J4 1-248); details: protein: recombinant; tags: N-terminal GST; dsDNA, one strand shown
T2 sequence: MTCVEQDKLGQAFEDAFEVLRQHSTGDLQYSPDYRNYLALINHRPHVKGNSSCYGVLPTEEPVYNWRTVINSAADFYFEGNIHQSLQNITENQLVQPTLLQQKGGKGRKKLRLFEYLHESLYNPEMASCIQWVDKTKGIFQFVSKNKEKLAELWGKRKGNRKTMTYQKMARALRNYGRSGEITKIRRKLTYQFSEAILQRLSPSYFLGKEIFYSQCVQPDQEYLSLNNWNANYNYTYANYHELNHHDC
Outline: as §1

ELF4 = ELF4 (Homo sapiens, UniProt Q99607 1-663); details: protein: recombinant; tags: N-terminal GST; dsDNA, one strand shown
Outline: as §1

ELK4 = biological target: T3, ELK4 (Homo sapiens, UniProt P28324-2 1-405); details: protein: recombinant; tags: N-terminal GST; dsDNA, one strand shown
T3 sequence: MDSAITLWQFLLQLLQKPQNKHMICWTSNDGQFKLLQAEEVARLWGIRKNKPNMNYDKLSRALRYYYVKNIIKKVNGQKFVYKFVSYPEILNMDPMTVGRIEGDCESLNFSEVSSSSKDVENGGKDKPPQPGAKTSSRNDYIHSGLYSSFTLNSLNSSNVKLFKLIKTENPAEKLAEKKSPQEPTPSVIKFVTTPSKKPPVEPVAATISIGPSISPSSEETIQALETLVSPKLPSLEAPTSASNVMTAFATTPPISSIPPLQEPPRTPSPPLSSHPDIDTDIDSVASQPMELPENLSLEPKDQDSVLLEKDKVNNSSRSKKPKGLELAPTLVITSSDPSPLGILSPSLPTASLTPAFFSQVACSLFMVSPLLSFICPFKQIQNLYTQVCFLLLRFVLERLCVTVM
Outline: as §1

ETV2 = biological target: T4, ETV2 (Homo sapiens, UniProt O00321 1-342); details: protein: recombinant; tags: N-terminal GST; dsDNA, one strand shown
T4 sequence: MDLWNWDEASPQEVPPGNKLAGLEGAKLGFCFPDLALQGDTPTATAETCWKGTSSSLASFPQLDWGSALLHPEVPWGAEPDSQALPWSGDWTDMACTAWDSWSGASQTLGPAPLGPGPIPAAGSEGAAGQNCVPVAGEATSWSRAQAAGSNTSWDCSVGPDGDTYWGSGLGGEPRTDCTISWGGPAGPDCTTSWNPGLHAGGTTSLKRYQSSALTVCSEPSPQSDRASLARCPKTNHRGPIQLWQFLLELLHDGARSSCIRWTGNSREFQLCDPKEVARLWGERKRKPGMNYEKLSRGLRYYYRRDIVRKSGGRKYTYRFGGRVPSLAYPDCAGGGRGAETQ
Outline: as §1

ELF3 = biological target: T5, ELF3 (Homo sapiens, UniProt P78545 1-371); details: protein: recombinant; tags: N-terminal GST; dsDNA, one strand shown
T5 sequence: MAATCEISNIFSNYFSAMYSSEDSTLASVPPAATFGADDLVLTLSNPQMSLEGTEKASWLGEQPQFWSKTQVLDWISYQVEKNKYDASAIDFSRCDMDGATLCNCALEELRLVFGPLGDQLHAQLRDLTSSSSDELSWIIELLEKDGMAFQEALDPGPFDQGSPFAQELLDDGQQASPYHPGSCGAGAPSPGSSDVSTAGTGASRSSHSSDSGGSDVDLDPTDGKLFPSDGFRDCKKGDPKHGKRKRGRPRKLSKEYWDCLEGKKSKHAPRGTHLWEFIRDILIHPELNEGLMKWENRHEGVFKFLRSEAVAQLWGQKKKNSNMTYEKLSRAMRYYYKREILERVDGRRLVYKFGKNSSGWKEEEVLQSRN
Outline: as §1

CRX = CRX (Homo sapiens, UniProt O43186 1-299); details: protein: recombinant; tags: N-terminal GST; dsDNA, one strand shown
Outline: as §1

ETV1 = ETV1 (Homo sapiens, UniProt P50549 1-477); details: protein: recombinant; tags: N-terminal GST; dsDNA, one strand shown
Outline: as §1

ERF = biological target: T6, ERF (Homo sapiens, UniProt P50548 1-548); details: protein: recombinant; tags: N-terminal GST; dsDNA, one strand shown
T6 sequence: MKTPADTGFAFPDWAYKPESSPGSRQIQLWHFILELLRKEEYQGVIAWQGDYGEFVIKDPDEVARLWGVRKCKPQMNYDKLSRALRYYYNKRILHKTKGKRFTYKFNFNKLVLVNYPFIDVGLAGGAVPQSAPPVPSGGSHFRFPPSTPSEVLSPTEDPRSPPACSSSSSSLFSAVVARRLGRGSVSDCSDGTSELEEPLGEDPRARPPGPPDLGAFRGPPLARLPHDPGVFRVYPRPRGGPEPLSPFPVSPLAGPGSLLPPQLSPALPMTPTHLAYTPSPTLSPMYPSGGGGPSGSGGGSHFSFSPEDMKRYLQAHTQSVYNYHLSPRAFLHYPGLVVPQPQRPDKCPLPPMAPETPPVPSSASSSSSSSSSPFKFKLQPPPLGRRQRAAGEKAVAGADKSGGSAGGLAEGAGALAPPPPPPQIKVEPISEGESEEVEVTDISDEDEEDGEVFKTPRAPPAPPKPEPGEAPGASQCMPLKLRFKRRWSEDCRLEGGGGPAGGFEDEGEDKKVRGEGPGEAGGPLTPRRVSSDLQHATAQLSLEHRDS
Outline: as §1

ETV3L = biological target: T7, ETV3L (Homo sapiens, UniProt Q6ZN32 1-361); details: protein: recombinant; tags: N-terminal GST; dsDNA, one strand shown
T7 sequence: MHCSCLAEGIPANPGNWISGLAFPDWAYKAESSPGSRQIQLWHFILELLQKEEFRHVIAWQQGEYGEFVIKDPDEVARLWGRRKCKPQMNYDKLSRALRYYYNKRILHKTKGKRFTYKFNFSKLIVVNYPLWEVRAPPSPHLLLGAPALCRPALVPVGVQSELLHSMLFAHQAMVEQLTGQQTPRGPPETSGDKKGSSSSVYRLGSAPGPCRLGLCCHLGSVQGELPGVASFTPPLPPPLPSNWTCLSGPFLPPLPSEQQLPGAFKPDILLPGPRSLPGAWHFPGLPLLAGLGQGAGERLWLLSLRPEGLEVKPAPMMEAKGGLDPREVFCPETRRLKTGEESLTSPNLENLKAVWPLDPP
Outline: as §1

ETS2 = biological target: T8, ETS2 (Homo sapiens, UniProt P15036 1-469); details: protein: recombinant; tags: N-terminal GST; dsDNA, one strand shown
T8 sequence: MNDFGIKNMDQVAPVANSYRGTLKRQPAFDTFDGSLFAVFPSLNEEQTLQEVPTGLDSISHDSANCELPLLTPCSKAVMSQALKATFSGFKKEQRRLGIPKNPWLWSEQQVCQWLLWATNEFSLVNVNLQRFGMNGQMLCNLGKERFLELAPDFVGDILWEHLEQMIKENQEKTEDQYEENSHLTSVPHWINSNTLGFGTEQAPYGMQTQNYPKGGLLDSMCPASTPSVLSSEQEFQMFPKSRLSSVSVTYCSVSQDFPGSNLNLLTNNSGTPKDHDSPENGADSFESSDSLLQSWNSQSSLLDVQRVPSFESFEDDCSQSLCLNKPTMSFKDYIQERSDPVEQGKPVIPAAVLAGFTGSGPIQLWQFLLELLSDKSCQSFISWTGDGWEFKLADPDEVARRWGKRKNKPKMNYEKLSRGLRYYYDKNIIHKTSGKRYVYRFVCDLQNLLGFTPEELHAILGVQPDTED
Outline: as §1

SPDEF = biological target: T9, SPDEF (Homo sapiens, UniProt O95238 1-335); details: protein: recombinant; tags: N-terminal GST; dsDNA, one strand shown
T9 sequence: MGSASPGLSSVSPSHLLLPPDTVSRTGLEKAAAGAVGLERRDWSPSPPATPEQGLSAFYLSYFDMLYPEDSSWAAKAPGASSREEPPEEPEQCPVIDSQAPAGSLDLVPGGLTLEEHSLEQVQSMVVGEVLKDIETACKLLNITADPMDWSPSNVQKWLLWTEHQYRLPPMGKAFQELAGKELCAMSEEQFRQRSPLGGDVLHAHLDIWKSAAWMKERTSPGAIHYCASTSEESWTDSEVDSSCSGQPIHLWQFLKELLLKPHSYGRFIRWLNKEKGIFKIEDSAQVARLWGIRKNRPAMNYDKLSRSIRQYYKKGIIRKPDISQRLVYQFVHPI
Outline: as §1

ETV7 = biological target: T10, ETV7 (Homo sapiens, UniProt Q9Y603 1-341); details: protein: recombinant; tags: N-terminal GST; dsDNA, one strand shown
T10 sequence: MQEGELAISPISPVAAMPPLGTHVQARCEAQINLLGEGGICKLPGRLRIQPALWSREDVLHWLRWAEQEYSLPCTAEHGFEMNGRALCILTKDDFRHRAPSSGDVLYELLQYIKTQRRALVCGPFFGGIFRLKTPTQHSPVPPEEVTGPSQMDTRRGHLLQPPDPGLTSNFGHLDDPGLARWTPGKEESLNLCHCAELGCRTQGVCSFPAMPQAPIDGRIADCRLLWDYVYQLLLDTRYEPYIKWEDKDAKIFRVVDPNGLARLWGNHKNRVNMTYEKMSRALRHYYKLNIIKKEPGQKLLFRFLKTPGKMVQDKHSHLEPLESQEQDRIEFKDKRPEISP
Outline: as §1

ELF5 = biological target: T11, ELF5 (Homo sapiens, UniProt Q9UKW6-2 1-255); details: protein: recombinant; tags: N-terminal GST; dsDNA, one strand shown
T11 sequence: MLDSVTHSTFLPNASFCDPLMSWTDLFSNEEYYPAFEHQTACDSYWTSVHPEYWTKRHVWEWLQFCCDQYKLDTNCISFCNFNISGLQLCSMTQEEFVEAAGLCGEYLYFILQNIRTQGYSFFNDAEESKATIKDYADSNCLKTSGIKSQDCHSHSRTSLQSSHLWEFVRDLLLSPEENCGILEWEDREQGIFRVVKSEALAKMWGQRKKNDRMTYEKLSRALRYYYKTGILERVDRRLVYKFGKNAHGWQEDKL
Outline: as §1

ETV3 = biological target: T12, ETV3 (Homo sapiens, UniProt P41162-2 1-143); details: protein: recombinant; tags: N-terminal GST; dsDNA, one strand shown
T12 sequence: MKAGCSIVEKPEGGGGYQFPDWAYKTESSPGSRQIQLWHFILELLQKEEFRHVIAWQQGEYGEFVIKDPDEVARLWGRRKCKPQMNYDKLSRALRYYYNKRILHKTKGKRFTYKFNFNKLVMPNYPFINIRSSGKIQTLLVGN
Outline: as §1

ETV6 = ETV6 (Homo sapiens, UniProt P41212 1-452); details: protein: recombinant; tags: N-terminal GST; dsDNA, one strand shown
Outline: as §1

Sequence of HSF1 (Q00613 whole entry): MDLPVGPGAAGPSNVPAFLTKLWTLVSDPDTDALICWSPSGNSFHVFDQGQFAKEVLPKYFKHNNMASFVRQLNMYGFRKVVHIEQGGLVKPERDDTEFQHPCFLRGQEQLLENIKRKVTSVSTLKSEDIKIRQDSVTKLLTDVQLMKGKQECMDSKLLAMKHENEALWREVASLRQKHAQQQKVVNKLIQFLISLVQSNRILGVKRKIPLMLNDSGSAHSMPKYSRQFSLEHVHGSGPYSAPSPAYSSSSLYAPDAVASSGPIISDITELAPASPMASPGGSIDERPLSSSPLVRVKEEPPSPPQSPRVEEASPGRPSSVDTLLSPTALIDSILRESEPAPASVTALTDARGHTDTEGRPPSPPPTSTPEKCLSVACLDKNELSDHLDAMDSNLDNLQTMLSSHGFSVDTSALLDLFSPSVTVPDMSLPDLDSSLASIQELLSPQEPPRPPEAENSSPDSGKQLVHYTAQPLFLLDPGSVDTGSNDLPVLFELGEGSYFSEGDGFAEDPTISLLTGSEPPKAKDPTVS
Sequence of CRX (O43186 whole entry): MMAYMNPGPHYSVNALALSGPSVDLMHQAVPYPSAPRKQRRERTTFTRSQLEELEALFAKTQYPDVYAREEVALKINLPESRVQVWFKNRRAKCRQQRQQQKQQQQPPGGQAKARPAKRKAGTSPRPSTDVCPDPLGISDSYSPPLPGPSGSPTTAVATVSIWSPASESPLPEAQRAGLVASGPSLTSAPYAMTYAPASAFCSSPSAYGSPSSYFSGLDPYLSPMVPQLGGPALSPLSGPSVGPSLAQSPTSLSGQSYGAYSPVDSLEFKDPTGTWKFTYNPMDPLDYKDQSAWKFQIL
Sequence of ETV1 (P50549 whole entry): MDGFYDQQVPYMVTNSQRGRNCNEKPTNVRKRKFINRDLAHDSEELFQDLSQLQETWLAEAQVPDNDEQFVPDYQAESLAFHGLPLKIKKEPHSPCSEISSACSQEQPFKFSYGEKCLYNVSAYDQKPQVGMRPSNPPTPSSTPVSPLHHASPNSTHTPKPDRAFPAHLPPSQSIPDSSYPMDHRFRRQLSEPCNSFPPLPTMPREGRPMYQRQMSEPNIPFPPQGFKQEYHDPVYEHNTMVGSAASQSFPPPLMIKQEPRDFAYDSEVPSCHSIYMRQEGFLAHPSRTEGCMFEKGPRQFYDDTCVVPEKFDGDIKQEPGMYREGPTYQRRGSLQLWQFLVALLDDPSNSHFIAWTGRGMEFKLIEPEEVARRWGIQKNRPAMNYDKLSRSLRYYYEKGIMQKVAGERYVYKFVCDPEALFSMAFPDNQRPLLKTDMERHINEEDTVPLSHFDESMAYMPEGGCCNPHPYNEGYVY
Sequence of ETV5 (P41161 whole entry): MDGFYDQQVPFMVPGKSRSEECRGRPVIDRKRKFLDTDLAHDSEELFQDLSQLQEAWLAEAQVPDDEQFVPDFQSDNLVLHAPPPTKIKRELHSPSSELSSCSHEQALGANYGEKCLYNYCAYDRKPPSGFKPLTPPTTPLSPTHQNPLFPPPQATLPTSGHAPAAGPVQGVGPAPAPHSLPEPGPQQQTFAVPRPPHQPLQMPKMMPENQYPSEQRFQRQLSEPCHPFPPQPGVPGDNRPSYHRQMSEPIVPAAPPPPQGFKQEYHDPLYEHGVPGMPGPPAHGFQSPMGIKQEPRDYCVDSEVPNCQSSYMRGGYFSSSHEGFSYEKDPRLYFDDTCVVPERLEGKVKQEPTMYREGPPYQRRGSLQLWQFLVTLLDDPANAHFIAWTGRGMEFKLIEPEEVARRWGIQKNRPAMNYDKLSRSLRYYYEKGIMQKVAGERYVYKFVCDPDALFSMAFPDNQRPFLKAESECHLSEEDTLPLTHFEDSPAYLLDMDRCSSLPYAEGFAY
Sequence of ETV6 (P41212 whole entry): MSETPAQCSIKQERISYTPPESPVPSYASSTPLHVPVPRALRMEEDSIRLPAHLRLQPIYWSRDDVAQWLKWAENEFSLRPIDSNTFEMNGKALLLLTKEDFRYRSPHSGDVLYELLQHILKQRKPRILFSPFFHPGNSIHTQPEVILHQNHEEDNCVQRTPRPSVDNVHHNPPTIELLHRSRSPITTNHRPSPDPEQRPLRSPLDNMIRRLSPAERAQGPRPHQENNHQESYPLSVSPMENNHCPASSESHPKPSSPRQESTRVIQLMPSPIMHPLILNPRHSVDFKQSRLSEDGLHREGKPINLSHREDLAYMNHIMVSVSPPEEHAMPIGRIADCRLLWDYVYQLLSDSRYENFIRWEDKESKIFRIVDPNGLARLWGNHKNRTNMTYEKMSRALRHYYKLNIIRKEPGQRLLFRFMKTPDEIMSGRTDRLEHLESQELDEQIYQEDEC
Sequence of ELF4 (Q99607 whole entry): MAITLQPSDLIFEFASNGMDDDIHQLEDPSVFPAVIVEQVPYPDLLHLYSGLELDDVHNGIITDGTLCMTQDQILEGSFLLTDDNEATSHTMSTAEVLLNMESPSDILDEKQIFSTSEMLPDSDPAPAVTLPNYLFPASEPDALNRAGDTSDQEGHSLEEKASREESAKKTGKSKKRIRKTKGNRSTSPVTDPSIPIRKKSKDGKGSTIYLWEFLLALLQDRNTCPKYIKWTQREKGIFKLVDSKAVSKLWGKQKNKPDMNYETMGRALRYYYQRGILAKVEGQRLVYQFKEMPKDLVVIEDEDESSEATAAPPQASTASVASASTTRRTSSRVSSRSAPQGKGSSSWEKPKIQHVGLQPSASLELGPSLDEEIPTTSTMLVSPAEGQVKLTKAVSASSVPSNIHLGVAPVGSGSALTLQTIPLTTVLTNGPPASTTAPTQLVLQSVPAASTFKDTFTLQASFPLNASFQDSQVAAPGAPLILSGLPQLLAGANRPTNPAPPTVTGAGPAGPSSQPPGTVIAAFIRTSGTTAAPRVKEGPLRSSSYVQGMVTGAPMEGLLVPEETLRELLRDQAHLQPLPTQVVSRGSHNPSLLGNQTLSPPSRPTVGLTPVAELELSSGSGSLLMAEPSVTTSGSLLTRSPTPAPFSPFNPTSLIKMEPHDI

## TAGGCT
FEV
  binding signal: 1.25 fold enrichment (6-mer frequency, TF over GST control)
ETV5
  binding signal: 1.19 fold enrichment (6-mer frequency, TF over GST control)
HSF1
  binding signal: 1.45 fold enrichment (6-mer frequency, TF over GST control)
SPIC
  binding signal: 1.29 fold enrichment (6-mer frequency, TF over GST control)
ELF4
  binding signal: 1.2 fold enrichment (6-mer frequency, TF over GST control)
ELK4
  binding signal: 1.13 fold enrichment (6-mer frequency, TF over GST control)
ETV2
  binding signal: 1.09 fold enrichment (6-mer frequency, TF over GST control)
ELF3
  binding signal: 1.1 fold enrichment (6-mer frequency, TF over GST control)
CRX
  binding signal: 1.99 fold enrichment (6-mer frequency, TF over GST control)
ETV1
  binding signal: 1.08 fold enrichment (6-mer frequency, TF over GST control)
ERF
  binding signal: 1.37 fold enrichment (6-mer frequency, TF over GST control)
ETV3L
  binding signal: 1.16 fold enrichment (6-mer frequency, TF over GST control)
ETS2
  binding signal: 1.29 fold enrichment (6-mer frequency, TF over GST control)
SPDEF
  binding signal: 1.24 fold enrichment (6-mer frequency, TF over GST control)
ETV7
  binding signal: 1.35 fold enrichment (6-mer frequency, TF over GST control)
ELF5
  binding signal: 1.09 fold enrichment (6-mer frequency, TF over GST control)
ETV3
  binding signal: 1.14 fold enrichment (6-mer frequency, TF over GST control)
ETV6
  binding signal: 1.24 fold enrichment (6-mer frequency, TF over GST control)
